From PubChem BioAssay AID651702 (NMMLSC, 2012)
Out of some 360,000 compounds screened, about 2,400 (0.67%) were called active. This is one part of a sample in which actives are shown more often than they occur.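 The calls were made as follows: active = inhibition above about 55% (limit read from the data); inconclusive = no clear call, values can overlap the other calls; inactive = the rest.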

assay: LAMP-1 surface exposure blockers, TALL-104 cells – cell-based, flow cytometry, MLPCN library, primary screen (AID 651702); conditions: TALL-104 LAMP-1 surface exposure, at 10 µM, hits give high values, cells stimulated with thapsigargin and PMA

inhibition, inactive:
CC(CCc1ccccc1)NC(=O)COC(=O)c1ccc(F)cc1 (stereo not drawn) 6%
CCc1ccc(C2N3CC4([N+](=O)[O-])CN2CC([N+](=O)[O-])(C3)C4(C)C)cc1 (stereo not drawn) -2%
Cc1ccc(S(=O)(=O)NCC(=O)NNC(=O)c2ccc(Br)cc2)cc1C -1.3%
CN(C(=O)CN1CCN(c2cc(-c3ccc(OCc4ccccc4)cc3)ncn2)CC1)c1ccccc1 -3.7%
Brc1ccc2c(c1)[C@H]1OCC[C@H]1[C@@H](c1cccs1)N2 1%
COc1ccccc1C(=O)NCCC(=O)NN1C(=O)NC2(CCCCC2)C1=O 4%
CCOc1ccc(N2C(=O)CN(c3cccc4ccccc34)C2=S)cc1 -2.1%
COCCn1c(C)cc(C(=O)COC(=O)/C=C/c2cccc(OC)c2)c1C -3.8%
CC1CCc2c(nc3ncnn3c2Nc2ccc(OC(F)(F)F)cc2)C1 (stereo not drawn) -1.5%
CN(c1ccccc1)S(=O)(=O)c1ccc(NC(=O)COc2ccccc2)cc1 16.3%
O=C1CCC([N+](=O)[O-])C(c2ccccc2Br)N1 (stereo not drawn) -1.2%
O=C(O)C(F)(F)C(NCc1ccccc1)c1ccccc1 (stereo not drawn) 2.5%
CCc1ccc(-c2cc(C(=O)NN3CCN(C)CC3)c3ccccc3n2)cc1 -2.9%
Cc1cccc(OCC(O)Cn2c(=N)n(CCN3CCOCC3)c3ccccc32)c1 (stereo not drawn) 1.7%
CCCS(=O)(=O)N1CCC(CCOc2ccccc2)(C(=O)OCC)CC1 -2.2%
COCCNc1ncnc2c1ncn2[C@H]1CN(Cc2ccc(OC)cc2)C[C@@H](CO)O1 0.2%
Cc1ccc(NC(=O)Nc2cc(-c3ccccc3)nn2C)cc1Cl 3%
CCn1c(-c2ccoc2C)n[nH]c1=S 0.6%
Cc1ccc([N+](=O)[O-])c(OCCCNCC(C)O)c1 (stereo not drawn) 0%
C[C@H](CO)N1C[C@H](C)[C@@H](CN(C)Cc2ccc3c(c2)OCO3)OCc2cnnn2CCCC1=O 2.5%
O=C(Cc1coc2ccc3ccccc3c12)NCc1cccs1 -2.5%
COc1cc(NC(=O)c2ccccc2)c(OC)cc1NC(=O)Cc1ccccc1 0%
Cc1noc(C)c1COC(=O)Cn1c(C)nc2ccccc21 -0.2%
Cc1cc2oc(=O)cc(CN(C)Cc3ccccc3)c2cc1Cl -1.1%
NS(=O)(=O)c1cc(Cl)c(Cl)c(S(N)(=O)=O)c1 0.8%
COc1ccc(F)cc1C(=O)COC(=O)c1n[nH]c(=O)c2ccccc12 3.6%
O=C(CSc1ccccc1)Nc1nnc(/C=C/c2ccccc2)s1 -0.2%
OCCC1CN(Cc2cccn2-c2nccs2)CCN1CCc1ccccc1 (stereo not drawn) 1.1%
CCOc1ccc(CCNC(=O)C2CCN(c3ccc(N4CCOCC4)nn3)CC2)cc1OCC -0.7%
CCCNC(=O)C[C@@H]1CC[C@@H]2[C@H](COC[C@H](O)CN2C(=O)c2cc(Cl)cc(Cl)c2)O1 -2.9%
COc1ccccc1NS(=O)(=O)c1ccc(C(=O)N2CCN(c3ccccc3O)CC2)cc1 2.1%
O=C(NCC(F)(F)F)Nc1nnc(C(F)(F)F)s1 4.2%
Cc1ccccc1NC(=S)N(CCCN1CCOCC1)Cc1cccs1 5.8%
Cc1cccc(CNC(=O)c2sc(=O)n(Cc3ccccc3C)c2C)c1 -3.5%
NS(=O)(=O)c1ccc(-c2ccc(/C=C3\SC(=O)NC3=O)o2)cc1 -14.3%
CCCCCCCCN1C(=O)[C@H](CC(=O)NCc2cccc3ccccc23)C[C@@]2(C(=O)OC)CCCCC=C12 5.4%
CC1CCN(C(=S)c2cccc([N+](=O)[O-])c2)CC1 0.5%
O=S(=O)(N/N=C\c1cccn1-c1ccccc1)c1ccc2ccccc2c1 -0.4%
Cc1ccc(S(=O)(=O)NC(C(=O)N2CCOCCOCCOCCOCC2)c2ccccc2)cc1 (stereo not drawn) -7%
CC(C)CC(=O)Nc1cc(C(F)(F)F)ccc1N1CCOCC1 -2.5%
CCc1ccc(Nc2n[n+](-c3ccccc3)c(-c3cccc(Cl)c3Cl)s2)cc1 5.9%
COCCNC(=O)C(c1ccc(O)cc1)N(C(=O)CCC(=O)Nc1nccs1)c1ccc(C)cc1 (stereo not drawn) -4.4%
CC(=O)c1c(C)[nH]c(C(=O)OCC(=O)Nc2c(C)cccc2C)c1C 2.6%
Cc1cc(=O)cc(C)[nH]1 -3.9%
OCCNCCOc1ccc(Cl)c(Cl)c1 6.6%
Cc1ccc(S(=O)(=O)N2CCN(C(=O)c3cc(S(=O)(=O)N4CCOCC4)ccc3F)CC2)cc1 -3%
CSCCC(C(=O)NC(C)(C)C)n1c(-c2ccccc2)nc2ccccc21 (stereo not drawn) -0.9%
COc1ccccc1C1=CC(=O)CCC1 47.3%
O=C(COC(=O)c1ccccc1SCC(=O)N1CCCC1)Nc1ccccc1OC(F)F -7.8%
COc1ccc(S(=O)(=O)NCC(c2ccco2)N2CCOCC2)cc1 (stereo not drawn) -1.5%
Cc1cccc(NC(=O)C2CC(=O)OC23CCCC3)c1 (stereo not drawn) 3.1%
NC(=O)CCCC1=NS(=O)(=O)c2ccccc2N1 -3.9%
CN(C(=O)c1cccc(NC(=O)Cc2ccc(NC(=O)C3CCCN(C(=O)C4CCCC4)C3)cc2)c1)C1CCC1 (stereo not drawn) -0.4%
CCCCNC(=O)C[C@@H]1C[C@@]2(C(=O)OC)CC(C)(C)CC=C2N(Cc2ccco2)C1=O -4.4%
O=S(=O)(NC1CC1)c1ccc(F)c(F)c1 -10.9%
C/C=C/c1ccc(OCC(O)CN2CCCCCCC2)c(OC)c1 (stereo not drawn) -1%
COc1ccc(NC(=O)Cn2ncn3c(cc4ccccc43)c2=O)c(OC)c1OC -1.7%
O=C(NCc1ccccc1)C(c1cccnc1)N(C(=O)c1csnn1)c1ccc(F)cc1 (stereo not drawn) 12.4%
NC(=O)c1ccccc1N(Cc1ccccc1)S(=O)(=O)c1ccccc1 11.2%
CCc1cccc(C)c1NC(=S)N(CCCN1CCN(C)CC1)Cc1cccs1 -1.6%
Cc1ccc(-n2nc(N)c3c(=O)oc(N(C)C)nc32)cc1 -0.9%
Cc1cccc(C)c1NC(=O)CCS(=O)(=O)c1cccc2nsnc12 -2.7%
O=C(CNC(=O)N1CC(=O)Nc2ccccc21)Nc1ccc(Br)cc1F 4.6%
CCCCn1nnnc1C1(C)CCC(=O)N1Cc1ccc(OC)c(OC)c1 (stereo not drawn) -1.7%
COc1ccc(Cl)cc1C(=O)OCC(=O)NCc1cccs1 20.4%
CC1CCC(CN2CCN=C2N(C)C)CC1 (stereo not drawn) 8.2%
O=C(CC(CC(=O)c1ccccc1)c1ccco1)c1ccccc1 4.2%
Cc1cc(C)cc(NC(=O)c2cccc(NC(=O)C3C4CC5OC(=O)C3C5C4)c2)c1 (stereo not drawn) -3.6%
Cc1ccc(CN(C)Cc2cc(=O)oc3cc(C)c(Cl)cc23)cc1 -0.1%
O=C(CC1C(=O)NCCN1Cc1ccc(-c2ccccc2)cc1)NCC1CCOCC1 (stereo not drawn) 1.1%
CCOc1ccc(C(C)=O)cc1COC(=O)CNC(=O)c1cccs1 -4.6%
Cc1nc2ccc(C(=O)N(C)CC3CCCN(CCc4ccc(Cl)cc4)C3)cc2[nH]1 (stereo not drawn) 6.7%
Cc1ccc2oc(C(=O)N3CCN(C)C[C@@H]3C(C)C)c(C)c2c1 1.3%
COc1ccc(C2CC(c3cccs3)=NN2C(=O)COC(=O)c2cc3ccccc3cc2O)cc1OC (stereo not drawn) -2.9%
O=C(NCc1ccc(F)cc1)C(c1ccccc1)N(C(=O)c1csnn1)C1CC1 (stereo not drawn) -3.2%
CCc1sc(C(=O)N2CCN(CC(=O)Nc3cccc(F)c3)CC2)cc1C -5.4%
CCOC(=O)C1=C(C)N(C[C@@H]2CC[C@@H](Cc3ccc(-c4ccccc4)cc3)O2)C(=O)NC1c1ccc([N+](=O)[O-])cc1 (stereo partly drawn) 1.6%
Cc1nc(-c2ccc(Cl)cc2)sc1C1(C)CC(c2ccccc2F)=NO1 (stereo not drawn) 5.5%
Cc1nc(C(=O)Nc2ccc(Cl)cc2)sc1C1(C)CC(c2ccccc2)=NO1 (stereo not drawn) 1.2%
C=CCn1c(SCc2ccc(Cl)c(Cl)c2)nnc1C(CO)NC(=O)c1ccc(OC)cc1 (stereo not drawn) 0.1%

inhibition, active:
CC(=O)c1c(C)[nH]c(C(=O)COC(=O)c2cccc(S(=O)(=O)N(C)c3ccccc3)c2)c1C 75.4%
CCCCCCCCCCOC(=O)Cn1c(COc2cccc(OC)c2)[n+](C)c2ccccc21 63.4%
COc1ccc2c(c1)c(=Cc1ccc(N(C)C)cc1)c1cc(-c3ccccc3)[n+](C)n12 95.4%
O=C(NCc1ccccc1)C(c1ccccc1)N(C(=O)c1csnn1)c1ccc(F)cc1 (stereo not drawn) 56.4%
Cn1sc(=O)c2cc(S(=O)(=O)NC3CC3)ccc21 100%
CC(C)c1ccccc1OCC(O)CN(CC(O)COc1cccc2ccccc12)C(C)C (stereo not drawn) 73.4%
O=C(/C=C/Sc1ncn[nH]1)c1ccc(Cl)cc1 69%
CCOC(=O)C1(C)CCCN(C(=O)c2ccc(F)c(Cl)c2)C1 (stereo not drawn) 71.1%
COc1ccccc1N1CCN(c2ncnc3sc(C)c(-c4ccccc4)c23)CC1 57.5%
COc1cc(/C=C2/C(=O)ON=C2C)ccc1OCc1ccccc1F 60.6%
Cc1oc(-c2ccccc2Cl)[n+]([O-])c1C 58.5%
CCCCCCCCCCOC(=O)Cn1c(COc2ccc(C)cc2)[n+](C)c2ccccc21 79.9%
O=C(Cc1csc(Nc2nc(=S)[nH]c3ccccc23)n1)NCCCN1CCN(c2cccc(Cl)c2)CC1 56.9%
N=c1c2c(-c3ccccc3)c(-c3ccccc3)oc2ncn1Cc1ccco1 59.7%
Nc1c(C(=O)c2cccs2)sc2nsc(SCCN3CCCCC3)c12 94.6%
CCN1CCN(CCNC(=O)c2ccc(/C=C3/Sc4ccccc4N(Cc4cccc(C)c4)C3=O)cc2)CC1 86.2%
CCOc1ccc(C(C)=O)cc1COC(=O)c1cnc(Cl)c(Cl)c1 57.6%
COc1ccc2c(c1)C(=C(C#N)C#N)C(=O)N2CCc1ccccc1 97.9%
Cc1cc2oc(=O)cc(CN(C)Cc3ccc(OC(F)F)cc3)c2cc1Cl 76.8%
CCOC(=O)C1(CCOc2ccccc2)CCN(Cc2cc(OC)c(O)cc2Cl)CC1 84.5%
CC1CCCN(CC(=O)Nc2cc(Cl)ccc2Oc2ccccc2)C1 (stereo not drawn) 96.4%
CCN1/C(=C\c2ccc3ccccc3[n+]2CC)Sc2cc(C)ccc21 63.6%
Cc1cnc(C(=O)OCc2c(C)cc(C(C)(C)C)cc2C)cn1 63.8%
